Test results from PubChem BioAssay.
Activity calls are given as the source filed them. No stated cut-off is given here; in the data, active means inhibition above about 30%; inactive means the rest.

experiment: growth suppression of yeast trafficking mutant, preliminary HTS, modulators of trafficking downstream of Golgi apparatus project, 1536-format plate, OD 615 nm (AID 637); settings: yeast transport mutant growth, absorbance 615 nm, 18 h; hits give high values

inhibition, inactive:
O=C(NCCN1CCCCCC1)c1ccc(CS(=O)(=O)c2ccc(Br)cc2)o1 2.5%
Cc1ccc(S(=O)(=O)NCCOC(=O)Nc2sc(=S)n(C)c2C)cc1 14.9%
COc1ccccc1CC(=O)Nc1ccc(OC)c(OC)c1 5.74%
CCOC(=O)N1CCC(NC(=O)C2CCCN(C(=O)c3cc4sccc4n3C)C2)CC1 (stereo not given) -0.83%
CCOC(=O)c1[nH]c(C)c(C(=O)Nc2ccc(Cl)cc2)c1C 0.17%
O=C(NC(=O)c1cccc(F)c1)OC[C@@H]1CCCN2CCCC[C@H]12 1.48%
COc1ccccc1-n1c(=O)[nH]c2c(C(N)=O)nc(-c3cccnc3)nc21 -3.93%
CC1(C)CC(=O)c2cnc(NC(=O)Cc3ccc(Cl)cc3)nc2C1 -0.98%
CC(C)(NC(=O)N1CCCC1)c1cccc(C(C)(C)NC(=O)N2CCCC2)c1 -4%
COc1ccc(NC(=O)C2CCCN(S(=O)(=O)c3cccc4cccnc34)C2)cc1OC (stereo not given) 1.67%
CCOc1ccc(CCN2C(=O)C3C4C=CC(C4)C3C2=O)cc1OCC (stereo not given) -1.67%
COc1ccc(S(=O)(=O)N2CCN(c3ccc(C)cc3C)CC2)cc1OC 2.5%
O=C(C1CCN(c2nnc(-n3cccc3)s2)CC1)N1CCc2ccccc2C1 -6%
CCOc1cc(C2C3=C(CCCC3=O)N(C)C3=C2C(=O)CCC3)cc(Cl)c1O 0.49%

inhibition, active:
CCN(CC)C(=O)C1CCCc2c1[nH]c1ccc(Cl)cc21 (stereo not given) 44%
